Measurements published in PubChem BioAssay (NCATS).
Active and inactive are the calls of the source. The call rests on the fitted dose curve; in most records, active means well fitted curve in the direction sought with a large enough effect; inactive means no such curve, though single readings can be large or run the other way.

Each compound was assayed against Alpha-galactosidase A (Homo sapiens) (UniProt P06280) (assay: Counterscreen for Glucocerebrosidase Inhibitors: qHTS Assay for Human alpha-Galactosidase at pH 4.5 (AID 992; further: 0% is about no effect)). Settings: purified enzyme, fluorogenic substrate; series mostly up to 76.9 µM; activity change, negative = inhibition: at the top concentration.
Sequence of Alpha-galactosidase A (Homo sapiens) (P06280 whole entry, looked up): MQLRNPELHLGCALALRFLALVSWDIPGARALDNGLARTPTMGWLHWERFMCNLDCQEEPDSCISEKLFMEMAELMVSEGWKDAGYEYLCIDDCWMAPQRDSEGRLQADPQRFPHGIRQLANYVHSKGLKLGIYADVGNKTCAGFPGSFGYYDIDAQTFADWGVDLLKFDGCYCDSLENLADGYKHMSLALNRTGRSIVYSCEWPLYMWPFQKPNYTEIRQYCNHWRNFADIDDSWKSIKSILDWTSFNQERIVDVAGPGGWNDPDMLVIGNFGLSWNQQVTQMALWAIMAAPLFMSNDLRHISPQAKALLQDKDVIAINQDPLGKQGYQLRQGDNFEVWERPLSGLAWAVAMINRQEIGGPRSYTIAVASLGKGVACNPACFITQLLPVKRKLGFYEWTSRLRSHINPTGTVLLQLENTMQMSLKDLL
From the text: NIH Chemical Genomics Center [NCGC]
NIH Molecular Libraries Screening Centers Network [MLSCN]
PI Name: Zheng, Wei [NIH]
Alpha-galactosidase is a homodimeric glycoprotein that hydrolyzes the terminal alpha-galactosyl moieties from glycolipids and glycoproteins. Deficiency of this enzyme results in Fabry Disease with progressive accumulation of globotriaosylceramide and other glycosphingolipids in vascular endothelial cells that causes renal failure, myocardial infarction and stroke, and premature death in patients. It has reported that the improper folding and trafficking of alpha-galactosidase resulted from the genetic mutations may account for a significant numbers of Fabry patients. […] We optimized this alpha-galactosidase assay in 1536-well plate format for identifying the novel small molecule inhibitors with the structures other than the sugar analogs in order to develop the new pharmacological chaperones.
NCGC Assay Protocol Summary:
This is a fluorogenic enzyme assay with 4-Methylumbelliferyl alpha-D-galactopyranoside as the substrate and human […] as the enzyme preparation. Upon the hydrolysis of this fluorogenic substrate, the resulting product, […]. 4-Methyllumbelliferone, can be excited at 365 nm and emits at 440 nm which can be detected by a standard fluorescence plate reader. Data were normalized to the controls for basal activity (without enzyme) and 100% activity (with enzyme). In the AC50 values were determined from concentration-response data modeled with the standard Hill equation.
Assay buffer: 50 mM citric acid, 0.005% Tween-20, pH 4.5. (pH 4.5 is an optimal condition for this enzyme assay)
1536-well assay protocol for the human alpha-galactosidase:
(1) Add 2 ul/well of enzyme (2 nM final)
(2) Add 23 nL compounds in DMSO solution. The final titration was 0.7 nM to 77 uM.
(3) Add 1 ul of substrate (80 uM final)
(4) Incubate at room temperature for 20 min.
(5) Add 2 ul stop solution (1M NaOH and 1M Glycine mixture, pH 10)
(6) Detect the assay plate in a ViewLux plate reader (PerkinElmer) with Ex=365 nm and Em=440nm.
Keywords: Alpha-galactosidase, Fabry Disease, pharmacological chaperone, chaperone therapy, high throughput screening, alpha-galactosidase inhibitor, MLSMR, MLSCN, NIH Roadmap, qHTS and NCGC
In the case of `OCCN1CCN(CC/C=C2\c3ccccc3Sc3ccc(C(F)(F)F)cc32)CC1`, the “activity change, negative = inhibition” value is reported as -3.1% (inactive).
With `CN(C)CCO[C@](C)(c1ccccc1)c1ccccn1` the “activity change, negative = inhibition” value was -1.58% (inactive).
With `N[C@@H](CO)C(=O)NNCc1ccc(O)c(O)c1O` the “activity change, negative = inhibition” value was -3.72% (inactive).
`CCN(CC)CCC[C@H](C)Nc1c2ccc(Cl)cc2nc2ccc(OC)cc12` was tested, and the “activity change, negative = inhibition” value was -0.991% (inactive).
For `CN1C(=O)CC[C@@H]1c1cccnc1`, the “activity change, negative = inhibition” value was 0.324% (inactive).
`Oc1cc2c(c(Cl)c1O)CCNC[C@H]2c1ccccc1` was tested, and the “activity change, negative = inhibition” value was -2.24% (inactive).
With `CCN(CC)CCC[C@H](C)Nc1ccnc2cc(Cl)ccc12` the “activity change, negative = inhibition” value was 7.35% (inactive).
`CN1Cc2c(N)cccc2[C@H](c2ccccc2)C1` was tested, and the “activity change, negative = inhibition” value was -3.26% (inactive).
For `CC(=O)O[C@@H](C)C[N+](C)(C)C`, the “activity change, negative = inhibition” value was -1.37% (inactive).
In the case of `CC1=C(C(=O)O)N2C(=O)[C@@H](NC(=O)[C@@H](N)c3ccccc3)[C@@H]2SC1`, the “activity change, negative = inhibition” value is reported as -1.07% (inactive).
For `CCCN(CCC)C(=O)[C@@H](CCC(=O)O)NC(=O)c1ccccc1`, the “activity change, negative = inhibition” value was -0.87% (inactive).
In the case of `CCCCCN(CCCCC)C(=O)[C@H](CCC(=O)O)NC(=O)c1ccc(Cl)c(Cl)c1`, the “activity change, negative = inhibition” value is reported as 0.378% (inactive).
For `C[C@@H]1c2cccc(O)c2C(O)=C2C(=O)[C@@]3(O)C(O)=C(C(N)=O)C(=O)[C@@H](N(C)C)[C@@H]3[C@@H](O)[C@@H]21`, the “activity change, negative = inhibition” value was -3.94% (inactive).
For `C[C@@H](C(=O)O)c1cccc(C(=O)c2ccccc2)c1`, the “activity change, negative = inhibition” value was -0.124% (inactive).
In the case of `CCCN[C@@H](C)C(=O)Nc1ccccc1C`, the “activity change, negative = inhibition” value is reported as 0.181% (inactive).
`C[C@@H](C[N+](C)(C)C)OC(N)=O` was tested, and the “activity change, negative = inhibition” value was -0.562% (inactive).
`CC(C)COC[C@H](CN(Cc1ccccc1)c1ccccc1)N1CCCC1` was tested, and the “activity change, negative = inhibition” value was -9.01% (inactive).
In the case of `CC(=O)OCC1=C(C(=O)O)N2C(=O)[C@@H](NC(=O)Cc3cccs3)[C@@H]2SC1`, the “activity change, negative = inhibition” value is reported as -2.03% (inactive).
In the case of `CN(C)[C@@H]1C(=O)C(C(N)=O)=C(O)[C@]2(O)C(=O)C3=C(O)c4c(O)ccc(Cl)c4[C@H](O)[C@H]3C[C@@H]12`, the “activity change, negative = inhibition” value is reported as -7.2% (inactive).
With `CO[C@]1(NC(=O)CSCC#N)C(=O)N2C(C(=O)O)=C(CSc3nnnn3C)CS[C@H]21` the “activity change, negative = inhibition” value was -1.04% (inactive).
For `O[C@@](CCN1CCCCC1)(c1ccccc1)C1CCCCC1`, the “activity change, negative = inhibition” value was 1.76% (inactive).
In the case of `C[C@@](N)(Cc1ccc(O)cc1)C(=O)O`, the outcome is reported as “inactive”.
`CC(C)(Oc1ccc([C@@H]2CC2(Cl)Cl)cc1)C(=O)O` was tested, and the “activity change, negative = inhibition” value was -1.44% (inactive).
In the case of `C[C@@](N)(Cc1ccc(O)c(O)c1)C(=O)O`, the “activity change, negative = inhibition” value is reported as -3.8% (inactive).
With `CC(C)(C)NC[C@H](O)c1cc(O)cc(O)c1` the “activity change, negative = inhibition” value was 3.95% (inactive).
With `CN1[C@@H](CC(=O)c2ccccc2)CCC[C@@H]1C[C@@H](O)c1ccccc1` the “activity change, negative = inhibition” value was 0.784% (inactive).
For `C[C@@H]1COc2c(N3CCN(C)CC3)c(F)cc3c(=O)c(C(=O)O)cn1c23`, the “activity change, negative = inhibition” value was -0.554% (inactive).
For `NC(=NCc1ccc(Cl)c(Cl)c1)NC(=O)c1nc(Cl)c(N)nc1N`, the “activity change, negative = inhibition” value was 20.2% (inactive).
With `N[C@H](C(=O)N[C@@H]1C(=O)N2C(C(=O)O)=C(Cl)CS[C@@H]12)c1ccccc1` the “activity change, negative = inhibition” value was -6.52% (inactive).
In the case of `CN1[C@@H]2CC[C@H]1CC(OC(=O)[C@@H](O)c1ccccc1)C2` (stereo not given in full), the “activity change, negative = inhibition” value is reported as 1.44% (inactive).
With `O=C(O)CNC(=O)[C@@H](CS)Cc1ccccc1` the “activity change, negative = inhibition” value was -3.14% (inactive).
In the case of `CC[C@H](NC(C)C)[C@H](O)c1ccc(O)c(O)c1`, the “activity change, negative = inhibition” value is reported as -4.13% (inactive).
With `CC(=O)O[C@]1(C(C)=O)CC[C@@H]2[C@@H]3C=C(Cl)C4=CC(=O)[C@H]5C[C@@H]5[C@]4(C)[C@H]3CC[C@]21C` the “activity change, negative = inhibition” value was -2.93% (inactive).
With `c1ccc([C@@H]2CN3CCSC3=N2)cc1` the outcome was “inactive”.
For `Cn1cc(C(F)(F)F)nc1-c1ccc(OC[C@@H](O)CNCCOc2ccc(O)c(C(N)=O)c2)cc1`, the “activity change, negative = inhibition” value was 4.26% (inactive).
`C[C@H](NCCc1ccc(O)cc1)[C@@H](O)c1ccc(O)cc1` was tested, and the “activity change, negative = inhibition” value was -5.98% (inactive).
`CC[C@]1(C)CC(=O)NC1=O` was tested, and the “activity change, negative = inhibition” value was -0.672% (inactive).
For `COc1cc(=O)n(C)c2c(OC[C@@H](O)C(C)(C)O)cccc12`, the “activity change, negative = inhibition” value was -0.0045% (inactive).
`C=CCc1ccccc1OC[C@H](O)CNC(C)C` was tested, and the “activity change, negative = inhibition” value was 1.35% (inactive).
With `Cc1cccc(C)c1OC[C@H](C)N` the “activity change, negative = inhibition” value was -0.562% (inactive).
